From the supplement of paper PMC3334620
Whole data set: some 33,000 sequences, median “E-score (-0.5 to 0.5)” near -0.041, cut for the highest 2% near 0.37. The full list was thinned out, with the highest values kept by preference.

biological target: T1, Ecm22 (UniProt Q05958); assay: PBM E-score (8-mer binding enrichment) (E-score (-0.5 to 0.5)); higher = stronger / more preferred TF binding; settings: protein concentration: 200 nM; construct: GST-full length
T1 sequence: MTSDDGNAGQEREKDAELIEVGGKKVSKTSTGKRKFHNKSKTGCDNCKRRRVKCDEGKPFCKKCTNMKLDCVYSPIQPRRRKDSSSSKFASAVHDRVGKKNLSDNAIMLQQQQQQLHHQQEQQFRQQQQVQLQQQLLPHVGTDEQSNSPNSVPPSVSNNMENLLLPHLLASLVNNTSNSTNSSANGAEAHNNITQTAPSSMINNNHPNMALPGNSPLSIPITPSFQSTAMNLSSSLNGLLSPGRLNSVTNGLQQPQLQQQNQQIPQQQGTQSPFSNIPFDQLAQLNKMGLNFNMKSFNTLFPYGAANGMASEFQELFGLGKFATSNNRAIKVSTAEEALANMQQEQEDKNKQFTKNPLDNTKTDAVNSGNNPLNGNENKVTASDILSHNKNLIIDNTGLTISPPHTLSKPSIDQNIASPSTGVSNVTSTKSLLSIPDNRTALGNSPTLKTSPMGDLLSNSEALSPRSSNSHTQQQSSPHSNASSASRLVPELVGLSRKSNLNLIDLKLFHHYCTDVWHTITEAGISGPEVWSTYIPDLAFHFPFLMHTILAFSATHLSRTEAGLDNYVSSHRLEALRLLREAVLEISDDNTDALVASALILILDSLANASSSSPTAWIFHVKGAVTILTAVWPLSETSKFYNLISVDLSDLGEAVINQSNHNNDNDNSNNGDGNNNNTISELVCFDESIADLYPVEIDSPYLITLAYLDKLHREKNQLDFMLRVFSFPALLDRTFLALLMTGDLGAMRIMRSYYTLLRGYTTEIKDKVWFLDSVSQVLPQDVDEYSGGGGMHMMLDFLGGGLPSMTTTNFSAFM
Experimental: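 Universal 'all 10-mer' protein binding microarrays (Agilent AMADID 015681) probed with GST-tagged S. cerevisiae TFs (full-length or DBD) made by in vitro transcription/translation (PURExpress), about 100-200 nM. Bound TF was detected with fluorescent anti-GST. Each ungapped 8-mer (which stands for itself and its reverse complement) is scored by the PBM enrichment score (E-score), a modified Wilcoxon-Mann-Whitney statistic from -0.5 to +0.5, computed with the Universal PBM Analysis Suite. Scale: above 0.35 generally sequence-specific binding.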

Row | Sequence | PBM E-score
1 | AACAACTT | -0.092
2 | ACACATTA | 0.031
3 | ACGGCGAG | 0.214
4 | ACCGAGTG | 0.159
5 | GCTTCGTA | 0.441
6 | CAGGACCG | -0.0291
7 | CGATAGCG | 0.128
8 | AGACGATA | 0.143
9 | CAGTTCCG | 0.14
10 | AGATGAAG | -0.13
11 | CTCACGAA | 0.128
12 | ATACGATC | 0.457
13 | GTACGGAC | 0.372
14 | GGCGTACA | 0.16
15 | CCGCTTTC | -0.0554
16 | ACAGATCT | -0.159
17 | ACCGTACC | 0.416
18 | AGACGAGC | 0.211
19 | GGGCCGTA | 0.333
20 | AGTACTTA | 0.0475
21 | ACGAGTTA | 0.422
22 | CTACCCAG | -0.0541
23 | CCGACGGC | 0.129
24 | TAAACGCA | 0.292
25 | GACCCGGA | -0.17

Row | Sequence | PBM E-score
26 | GCGAGCGA | 0.31
27 | CCGTACAG | 0.388
28 | CCTTTAAG | -0.259
29 | GCCCGTGA | -0.115
30 | ACGTATGA | 0.17
31 | ACAACCGC | 0.111
32 | CGCATACC | 0.16
33 | GACGACCA | 0.097
34 | AATCTCGG | 0.129
35 | ATACGGCA | 0.404
36 | CCGAGAAC | 0.204
37 | ATACGACC | 0.473
38 | AGCCCTGG | -0.233
39 | AGCGATTC | 0.12
40 | TGGACCAA | -0.206
41 | GGTGTGAC | -0.177
42 | AGGAGCCG | -0.0656
43 | CGCACCAC | 0.0793
44 | ACCTCGTG | 0.251
45 | TGCACGAA | 0.109
46 | AGGATCCT | 0.134
47 | ACGCAGGA | 0.108
48 | CACGAGAG | 0.0712
49 | GCTAGCCC | -0.379
50 | ACCCCCCA | -0.296

Row | Sequence | PBM E-score
51 | ATACGGCG | 0.406
52 | TAGTCTAA | -0.04
53 | GCACGGTA | -0.0289
54 | GAATACTA | 0.141
55 | ACTCGTAG | 0.34
56 | ACGTATCG | 0.192
57 | CCGACGTC | 0.138
58 | CAGGTACG | 0.423
59 | AAGTACCG | 0.152
60 | CTCCCTCA | -0.162
61 | TCGTAACA | 0.425
62 | AGTATGAC | 0.0876
63 | CGCTAAGA | 0.149
64 | AAACCCGA | 0.279
65 | GTCGTTAA | 0.427
66 | ATCGTTAA | 0.403
67 | ACGATAAT | 0.309
68 | CATCGTAC | 0.458
69 | ATCGTTTA | 0.483
70 | ATACGAAA | 0.463
71 | ACGGGGCA | 0.114
72 | CGTATACG | 0.489
73 | CCATATCC | -0.0494
74 | GAACGGGA | 0.327
75 | GGTTCCGA | -0.00514

Row | Sequence | PBM E-score
76 | ATTCGTAG | 0.325
77 | ATGAACGA | 0.453
78 | CGCAGTAC | 0.174
79 | GCCGTAAA | 0.366
80 | GCGTACGC | 0.178
81 | ACGAGCGA | 0.409
82 | ATACGGAT | 0.332
83 | CAGAACGC | -0.0854
84 | ACCCGTAA | 0.179
85 | CTCAAGTA | -0.142
86 | AGTCGAAC | 0.0504
87 | CAGTCGTA | 0.418
88 | CAGTCGGA | -0.067
89 | CCGTTCCG | 0.441
90 | GGTACGGA | 0.413
91 | CCCGTTCG | 0.196
92 | ATGAGATG | -0.227
93 | TACCACGA | 0.0887
94 | AGAGCGGC | -0.228
95 | AGCCATTA | 0.18
96 | CAGGAAAA | -0.019
97 | AGTATAAA | 0.241
98 | CCACGACC | 0.00845
99 | CCGGTGGC | -0.135
100 | CAAGCCGA | 0.0727

Row | Sequence | PBM E-score
101 | AACGATAA | 0.382
102 | ACCGGATC | -0.0309
103 | CACCCGCG | -0.0941
104 | CCAAACGC | 0.177
105 | GCATAGGC | -0.178
106 | AACGAACG | 0.437
107 | CCACAAGA | -0.185
108 | GCATCGAA | 0.0551
109 | GCGTATTA | 0.031
110 | CACGTAAG | 0.0432
111 | CTGTATAA | 0.0431
112 | CAGGACGA | -0.283
113 | AATCGACC | -0.0105
114 | ACGAGAGC | 0.399
115 | CCGCTGAA | -0.00985
116 | AGAGGGTA | -0.0925
117 | ACTGGTAA | 0.0597
118 | GCGTATAC | 0.406
119 | AGTATGGC | -0.0838
120 | GCTGCCTA | -0.101
121 | CGTACGAG | 0.473
122 | CCCTGATA | -0.194
123 | TAGTACCA | -0.124
124 | CTTCGTTC | 0.47
125 | AAGAGTAT | -0.113

Row | Sequence | PBM E-score
126 | CCCCTCGG | 0.266
127 | ACCGAAGT | 0.207
128 | GGTTACTA | -0.123
129 | CGTCGTAG | 0.406
130 | AGGCTCAG | -0.211
131 | CTAGACAG | -0.189
132 | AAGACCTC | -0.2
133 | AGCCGGAT | -0.0402
134 | ACCGATTG | 0.115
135 | AACGCGTT | 0.212
136 | AACGAAGG | 0.398
137 | ACGTATTC | 0.144
138 | CCATCGAA | -0.136
139 | GAGCGAGC | 0.354
140 | AGCACCAT | -0.122
141 | ACATGCCC | -0.0896
142 | CCGTTCCC | 0.464
143 | AGCCTTAA | -0.0857
144 | ACTCTACG | 0.265
145 | CGCGGATA | 0.188
146 | GGTCTAAC | -0.0964
147 | ATCGATTG | 0.0987
148 | CCGTATCG | 0.291
149 | CCGTAGCA | 0.165
150 | AGACATTG | -0.268

Row | Sequence | PBM E-score
151 | CTCGTACA | 0.489
152 | ATTCGTAA | 0.405
153 | TAGTACGA | 0.443
154 | AGTAAACA | 0.0411
155 | ATTCTTAC | -0.026
156 | ACGACCAA | 0.371
157 | ATCTGCAC | -0.117
158 | GCGGGGAC | -0.152
159 | CATTACCG | -0.025
160 | GTTTAGTA | 0.271
161 | GGCATGAC | -0.121
162 | CGGCACGA | 0.176
163 | ACGAGCCA | 0.404
164 | CACGAGTA | 0.157
165 | GGAAACAA | 0.0422
166 | GGCCGTAA | 0.244
167 | ACGACGAC | 0.364
168 | CGTACTAC | 0.382
169 | CGGGTCTC | 0.00746
170 | CACGGTTA | 0.0472
171 | AGTTTAAG | -0.127
172 | AATGGAAA | -0.198
173 | CGATCTAA | 0.0461
174 | CCGAACGG | 0.222
